Measurements as given in PubChem BioAssay AID1159580 (chemical genetic matrix, 2015).
Hit rate of the full screen: of about 5,500 compounds, about 2,000 (36%) were called active. Not shown: some 18% with an inconclusive outcome. Cut-off read from the data, not from the text of the source: active = normalized growth mostly below about 0.91 (no sharp cut-off); inconclusive = no clear call, values can overlap the other calls; inactive = mostly above about 0.92. This is one part of the list.

Assay: chemical genetic growth profiling, strain panel (AID 1159580);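 note: tested at 20 µM; growth read once vehicle control cultures reached saturation at 30 °C; 1 = growth at the plate median or of vehicle wells; lower values mean less growth of the strain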
Details: S. cerevisiae deletion strains, growth OD

Measured: normalized growth

CCOCN(C(=O)CCl)c1c(C)cccc1CC
inactive: locus YAL013W, strain DEP1, active compounds read low 0.995 | locus YAL021C, strain ccr4, active compounds read low 0.988 | locus YAL026C, strain drs2, active compounds read low 0.998 | locus YAL030W, strain snc1, active compounds read low 0.992 | locus YBL061C, strain skt5, active compounds read low 0.994 | locus YBR009C, strain hhf1, active compounds read low 0.994 | locus YBR021W, strain FUR4, active compounds read low 1.01 | locus YBR023C, strain chs3, active compounds read low 0.98 | locus YBR171W, strain sec66, active compounds read low 0.971 | locus YBR229C, strain ROT2, active compounds read low 0.992 | locus YBR231C, strain swc5, active compounds read low 0.989 | locus YBR279W, strain paf1, active compounds read low 0.999 | locus YCL011C, strain gbp2, active compounds read low 0.998 | locus YCL016C, strain dcc1, active compounds read low 0.991 | locus YCL029C, strain bik1, active compounds read low 0.976 | locus YCL061C, strain MRC1, active compounds read low 0.98 | locus YCL069W, strain vba3, active compounds read low 0.992 | locus YCR088W, strain abp1, active compounds read low 0.984 | locus YDL005C, strain med2, active compounds read low 0.982 | locus YDL035C, strain GPR1, active compounds read low 0.99 | locus YDL040C, strain nat1, active compounds read low 1 | locus YDL074C, strain BRE1, active compounds read low 1.03 | locus YDL101C, strain DUN1, active compounds read low 0.983 | locus YDL134C, strain PPH21, active compounds read low 0.995 | locus YDL185W, strain tfp1, active compounds read low 0.967 | locus YDL192W, strain arf1, active compounds read low 0.979 | locus YDR001C, strain nth1, active compounds read low 0.991 | locus YDR069C, strain doa4, active compounds read low 0.987 | locus YDR101C, strain arx1, active compounds read low 0.98 | locus YDR137W, strain rgp1, active compounds read low 0.975 | locus YDR150W, strain NUM1, active compounds read low 0.954 | locus YDR159W, strain sac3, active compounds read low 0.959 | locus YDR162C, strain NBP2, active compounds read low 1 | locus YDR195W, strain ref2 0.982 | locus YDR297W, strain sur2, active compounds read low 0.986 | locus YDR318W, strain mcm21, active compounds read low 0.985 | locus YDR334W, strain swr1, active compounds read low 0.986 | locus YDR335W, strain msn5, active compounds read low 0.998 | locus YDR388W, active compounds read low 0.978 | locus YDR392W, strain spt3, active compounds read low 0.975 | locus YDR502C, strain sam2, active compounds read low 0.974 | locus YEL003W, strain gim4, active compounds read low 0.996 | locus YEL037C, strain rad23, active compounds read low 0.994 | locus YEL061C, strain CIN8 (second series), active compounds read low 0.994 | locus YEL061C, strain CIN8, active compounds read low 0.991 | locus YER015W, strain faa2, active compounds read low 0.993 | locus YER016W, strain bim1, active compounds read low 0.994 | locus YER110C, active compounds read low 0.978 | locus YER111C, strain swi4, active compounds read low 0.997 | locus YER155C, strain BEM2 (second series), active compounds read low 0.972 | locus YER155C, strain BEM2, active compounds read low 0.993 | locus YER167W, strain BCK2, active compounds read low 0.995 | locus YFR010W, strain ubp6, active compounds read low 0.992 | locus YGL078C, strain dbp3, active compounds read low 0.979 | locus YGL086W, strain mad1, active compounds read low 0.983 | locus YGL167C, strain pmr1, active compounds read low 0.985 | locus YGL173C, strain kem1, active compounds read low 0.976 | locus YGL227W, strain vid30, active compounds read low 0.983 | locus YGL240W, strain doc1, active compounds read low 0.985 | locus YGL248W, strain PDE1, active compounds read low 0.981 | locus YGL253W, strain hxk2, active compounds read low 0.981 | locus YGR078C, strain PAC10, active compounds read low 1 | locus YGR135W, strain pre9, active compounds read low 0.982 | locus YGR229C, strain SMI1, active compounds read low 1.01 | locus YGR252W, strain gcn5, active compounds read low 1.04 | locus YHR013C, strain ard1, active compounds read low 0.988 | locus YHR027C, strain rpn1, active compounds read low 0.98 | locus YHR030C, strain SLT2, active compounds read low 0.982 | locus YHR079C, strain IRE1 (second series), active compounds read low 0.979 | locus YHR094C, strain hxt1, active compounds read low 0.968 | locus YHR129C, strain ARP1, active compounds read low 0.963 | locus YHR142W, strain chs7, active compounds read low 1.04 | locus YHR200W, strain rpn10, active compounds read low 0.988 | locus YIL066C, strain RNR3, active compounds read low 0.976 | locus YIL073C, strain SPO22, active compounds read low 0.856 | locus YIL125W, strain kgd1, active compounds read low 0.997 | locus YIR030C, strain dcg1, active compounds read low 0.972 | locus YJL092W, strain hpr5, active compounds read low 0.985 | locus YJL095W, strain BCK1 (second series), active compounds read low 0.996 | locus YJL095W, strain BCK1, active compounds read low 1 | locus YJL115W, strain asf1, active compounds read low 0.976 | locus YJL129C, strain trk1, active compounds read low 1.01 | locus YJL134W, strain LCB3, active compounds read low 0.987 | locus YJL154C, strain vps35, active compounds read low 0.979 | locus YJL164C, strain tpk1, active compounds read low 0.994 | locus YJL166W, strain qcr8, active compounds read low 0.991 | locus YJL168C, strain set2, active compounds read low 0.984 | locus YJL187C, strain SWE1 (second series), active compounds read low 0.979 | locus YJL187C, strain SWE1, active compounds read low 0.988
